Among all 370,000 compounds or so, about 4,800 (1.3%) were called active. The entries come from a sample that favours actives as a whole. Values without a mark were called inactive.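 How the source made its calls: active means inhibition above about 21% made by adding two undisclosed values (limit read from the data); inactive means the rest.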
Biological target: Protein arginine N-methyltransferase 1 (Homo sapiens) (UniProt Q99873)
Experiment: human PRMT1 activity-probe blockers – biochemical, fluorescence polarization, primary screen (AID 652257)
Settings: recombinant PRMT1, activity-based probe fluorescence polarization; at 2.79 µM; active compounds read high

Chain of Protein arginine N-methyltransferase 1 (Homo sapiens) (Q99873 whole entry, looked up): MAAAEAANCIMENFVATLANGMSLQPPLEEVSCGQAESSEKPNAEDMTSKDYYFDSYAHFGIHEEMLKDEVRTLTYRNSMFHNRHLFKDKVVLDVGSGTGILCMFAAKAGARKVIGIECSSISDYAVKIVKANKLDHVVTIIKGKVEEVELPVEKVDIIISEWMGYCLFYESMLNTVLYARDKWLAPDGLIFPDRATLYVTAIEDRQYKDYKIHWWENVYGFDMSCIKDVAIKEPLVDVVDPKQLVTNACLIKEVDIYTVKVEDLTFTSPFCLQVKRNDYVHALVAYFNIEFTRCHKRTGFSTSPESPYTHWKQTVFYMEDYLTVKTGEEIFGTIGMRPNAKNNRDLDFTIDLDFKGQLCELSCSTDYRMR

Compound	inhibition
Nc1scc[n+]1Cc1cccc2cccnc12	-6.71%
CCC(=O)N1c2ccc(S(=O)(=O)NCc3ccco3)cc2CC1C (stereo not drawn)	4.05%
O=C(C(=O)N1CCN(c2ccccc2)CC1)c1ccc2c(c1)OCO2	0.48%
COc1ccc(-n2c(COc3ccc(C)cc3)nnc2SCC(=O)Nc2ccc(Oc3ccccc3)cc2)cc1	-3.87%
COc1ccc2c(C(C)c3ccc(N)cc3)cn(C)c2c1 (stereo not drawn)	-4.35%
C[C@@H]1CN([C@@H](C)CO)C(=O)c2cccc(NC(=O)Nc3cccc4ccccc34)c2O[C@H]1CN(C)S(=O)(=O)c1ccccc1F	-7.41%
O=C(CSc1nc2ccccc2n1Cc1ccccc1Cl)N/N=C\c1c[nH]c2ccccc12	-0.85%
COc1ccc(CN2C(=O)C(CC(=O)NCCCCc3ccccc3)CC(C(=O)N3CCOCC3)=C2C)cc1 (stereo not drawn)	-9.04%
O=C1CCN(CCCc2ccccc2)CCN1CCO	-6.27%
O=C(Nc1nc2ccc(Cl)cc2s1)c1cc(-c2ccc(Cl)cc2)nc2ccccc12	9%
CN(C)CC(=O)N[C@@H]1C[C@@H]2O[C@H](CO)CC[C@@H]2O[C@@H]1CCc1ccc(C#Cc2ccccc2)cc1	-0.26%
O=C(CSc1nnc(-c2ccccn2)n1-c1ccc(Cl)cc1)Nc1ccccc1-c1ccccc1	0.72%
CC(C)[C@@H](C)/C=C/[C@@H](C)[C@H]1CC[C@@H]2[C@]1(C)CCC1[C@]23C=C[C@]2(C[C@@H](O)CC[C@]12C)N(c1ccc([N+](=O)[O-])cn1)O3 (stereo partly drawn)	1.5%
CCn1c(=O)n2n(c1=O)[C@@]1(C=C3CCCC[C@H]32)N=C(NC(=O)c2ccccc2)N(Cc2ccccc2)[C@H]1Cc1ccccc1	-0.64%
CN(C)[C@@H]1C(=O)C(C(N)=O)=C(O)[C@@]2(O)C(=O)C3=C(O)c4c(O)ccc(Cl)c4[C@@H](O)[C@H]3C[C@@H]12	32% (active)
CCc1ccc(-n2c(=S)sc3c(=O)n(-c4ccccc4OC)c(=S)[nH]c32)cc1	84.4% (active)
COc1ccc(N2C(=O)CC(Sc3n[nH]c(-c4ccc(C)cc4)n3)C2=O)cc1 (stereo not drawn)	66% (active)
CCOC(=O)C1CCN(C(=O)C(C)(C)NC(=O)Nc2ccc(F)c(F)c2)CC1	-1.45%
CCCC(O)(c1ccccc1)C(c1ccccc1)c1ccccn1 (stereo not drawn)	3.01%
O=C(N/N=C/C=C/c1ccco1)c1cccs1	17.1%
Cc1ccc(Cc2cnc(N)s2)o1	40.4% (active)
CC(c1c[nH]c2ccccc12)c1c(-c2ccccc2)n(C)c2ccccc12 (stereo not drawn)	8.87%

Compound	inhibition
N#Cc1ccc(C(C(=O)NCc2ccccc2)n2c(=O)c(-c3ccco3)nc3ccccc32)cc1 (stereo not drawn)	20.9%
COC(=O)[C@]12C[C@H](CC(=O)NCc3cccc4ccccc34)C(=O)N(CCc3ccc(OC)c(OC)c3)C1=C[C@H](C1CCCC1)O[C@@H]2C	-7.72%
O=C(CSc1n[nH]c(-c2cccnc2)n1)Nc1ccnc2ccccc12	-1.69%
O=C(O)c1ccc(NN=CC2=C(N3CCOCC3)/C(=C/c3ccccc3)CC2)cc1	23.8% (active)
CCc1ccccc1NC(=S)N(CCN1CCCCCC1)Cc1ccco1	-6.03%
CN(C)C(=S)N=c1ssc(=S)n1Cc1ccco1	27% (active)
O=C(NCc1ccco1)/C(=C/c1ccco1)NC(=O)c1ccccc1	7.1%
CCCCOC(=O)CNc1nnc(SCC(=O)OCC)[nH]c1=O	74.3% (active)
O=C(CNS(=O)(=O)c1ccccc1)NCC(=O)OCc1ccccc1F	1.67%
CCC(NC(=O)C1C2C=CC3(CN(Cc4ccccc4)C(=O)C13)O2)c1ccccc1 (stereo not drawn)	2.19%
COc1cc(NC(=O)C2CCCN(S(=O)(=O)c3ccc(C(C)(C)C)cc3)C2)cc(OC)c1 (stereo not drawn)	-5.91%
C=C(C)CNC(=S)/N=c1\scc(C)n1CC	2.72%
CN(C(N)=NC(=O)/C=C/c1ccccc1)C(C#Cc1ccccc1)Cc1ccccc1 (stereo not drawn)	-2.71%
CCOC(=O)[C@]12CCCC3=C1N(CCC3)C(=O)[C@@H](CC(=O)NCC13CC4CC(CC(C4)C1)C3)C2	-3.58%
COc1ccc(S(=O)(=O)N(C)C[C@@H]2Oc3ccc(NS(=O)(=O)c4cn(C)cn4)cc3C(=O)N([C@@H](C)CO)C[C@@H]2C)cc1	0.38%
CC(=O)N1C(=O)/C(=C2\SC(=S)N(NC(=O)c3ccc(O)cc3)C2=O)c2ccccc21	37.7% (active)
CC(=O)N1CCc2cc(Br)cc(S(=O)(=O)CCC(=O)Nc3c(C)n(C)n(-c4ccccc4)c3=O)c21	4.6%
COC(=O)C1=C(C)NC(=S)NC1c1ccc(OC)cc1 (stereo not drawn)	-3.18%
O=C1CC[C@@]23CCCN2C(=O)CCC[C@H]3[C@H]1Cc1ccccc1	2.04%
O=C(CCCCCN1C(=O)C2C3C=CC(C3)C2C1=O)Nc1ccccc1 (stereo not drawn)	-2.78%
C=C1c2c(Cl)ccc(O)c2C(O)=C2C(=O)[C@]3(O)C(O)=C(C(N)=O)C(=O)[C@@H](N(C)C)[C@@H]3[C@@H](O)C12 (stereo partly drawn)	44.5% (active)
CC(C)(C)C1C/C(=C/c2ccco2)C(=O)/C(=C/c2ccco2)C1 (stereo not drawn)	24.6% (active)

Compound	inhibition
COc1cc(NC(=S)N2CCCC(C)C2)cc(OC)c1OC (stereo not drawn)	5.72%
O=C(COc1cc(Cl)c(Cl)cc1Cl)NCCc1ccccn1	-6.02%
O=C(CN1CCN(S(=O)(=O)c2cc(Cl)ccc2Cl)CC1)c1ccc(O)c(O)c1	18.9%
COc1ccc(-c2cc(-c3nnc(SCC(=O)Nc4cccc5ccccc45)n3N)[nH]n2)cc1	2.25%
COCCNC(=S)Nc1cc(S(=O)(=O)N2CCOCC2)ccc1N1CCCCC1	29.6% (active)
O=C(OCc1cn([C@@H]2C[C@H](c3ccc(Cl)cc3)N(Cc3cccs3)C[C@H]2O)nn1)c1ccccc1	6.65%
Cc1ccccc1S(=O)(=O)NC(=O)C1(C)CCN1C(=O)C1(c2ccccc2)CCCC1 (stereo not drawn)	0.03%
Cn1c(=O)[nH]c(=O)c2c1[nH]c(=S)n2Cc1ccccc1	4.37%
COc1ccc(NC(=O)CN(C)C(=O)c2cc(C)oc2C)cc1	-0.84%
Cc1nc2ccc(C(=O)N3CCN(C(=O)C(C)(C)C)CC3)cc2n1C1CCCC1	-5.06%
CCc1ccccc1NC(=S)Nc1cc(OC)c(NC(=O)C(C)C)cc1OC	22.1% (active)
COc1cc(NC(=O)CSC(=S)N2CCCC2)c(OC)cc1Cl	8.65%
C#CCNC(=O)C[C@H]1C[C@@]2(C(=O)OC)C(=C[C@H](C(C)C)O[C@@H]2C2CC2)N(Cc2ccco2)C1=O	-1.6%
O=C(C1CC(=O)N(c2ccc(F)cc2)C1)N1CCN(c2ccccc2)CC1 (stereo not drawn)	-0.62%
O=C(c1cccc(C(F)(F)F)c1)N1CC[C@H]2[C@H](CCCN2Cc2cc(F)cc(F)c2)C1	-3.31%
CC(=O)Nc1cc(-c2ccccc2N(C)C)cn2c(-c3ccc(F)c(Cl)c3)cnc12	49.4% (active)
O=S1(=O)c2c(NCc3ccco3)cccc2Oc2ccccc2CN1Cc1cn(Cc2cccc(C(F)(F)F)c2)nn1	0.88%
COC(=O)[C@]12C[C@H](CC(=O)NCC34CC5CC(CC(C5)C3)C4)C(=O)N(Cc3ccc(Cl)cc3Cl)C1=C[C@H](COCc1ccccc1)O[C@@H]2C	2.58%
CCn1c(C)c(C)c2cc(C(=O)N3CCN(c4cccc(C)c4C)CC3)ccc21	2.44%
CCCCn1ccnc1C(=O)c1cccc(S(=O)(=O)N2c3ccccc3CC2C)c1 (stereo not drawn)	-0.73%
Cc1cc(C)n2ncc(C(=O)Nc3ccc4c(c3)OCCO4)c2n1	-2.31%
COC1=C[C@H](C(=O)NCCNC(C)=O)[C@H](C)[C@@H](c2ccccc2)CC1=O	0.29%

Compound	inhibition
COc1ccc(C(=O)Nc2c(Cl)cc(Cl)cc2C(=O)N2CCC(C)CC2)cc1	1.04%
CCN(CC)CCCC(C)n1c2nc(=O)[nH]c(=O)c-2nc2cc(Cl)ccc21 (stereo not drawn)	161% (active)
Cn1c(=O)c2cn(-c3cccc4ccccc34)cc2n(C)c1=O	-1.91%
C=CCN1C(=O)[C@H](CC(=O)NCCCN2CCCC2=O)[C@@]2(C(=O)OCC)CCCC=C12	0.15%
NC(=O)c1sc2nc3c(c(-c4ccccc4)c2c1N)CCC3	21.5% (active)
COc1ccccc1-c1nnc(NC(=O)c2ccc3ncsc3c2)o1	9.47%
CCOc1cc(/C=N/n2cnnc2)c(Br)cc1O	4.53%
CC1CCN(C(=O)CSc2nnc(-c3ccco3)n2N)CC1	-3.61%
COc1ccc(NC(=O)CN(C)C(=O)c2cc(-c3ccc(C)o3)nc3ccccc23)cc1	26.9% (active)
O=C(Nc1cccc(Cl)c1)c1cc(S(=O)(=O)N2CCCCC2)c[nH]1	3.07%
O=C1CC(Sc2ncn[nH]2)C(=O)N1c1ccccc1 (stereo not drawn)	60.4% (active)
CN1CCc2nc(SC(C(=O)O)c3ccccc3)c(C#N)c(-c3cccs3)c2C1 (stereo not drawn)	11.9%
Cc1cc(/C=N/Nc2ccc([N+](=O)[O-])cn2)c(C)n1-c1cccc(C(=O)O)c1	23.6% (active)
CCCCn1c(N)c(N(CCOC)C(=O)c2oc3ccc(OC)cc3c2C)c(=O)[nH]c1=O	-1%
CC1=CC(C)(C)Nc2ccc(OC(=O)CN3C(=O)C4CCCCC4C3=O)cc21 (stereo not drawn)	0.85%
Cc1ccc2nc(SCc3nnc(-c4ccccc4[N+](=O)[O-])o3)c(C#N)cc2c1	-0.9%
Cc1cc(NS(=O)(=O)c2ccc(NC(=S)NC(=O)c3ccc(F)cc3Cl)cc2)no1	-2.11%
Cc1cc(C)c(/C=C2\C(=O)Nc3ccccc32)[nH]1	64.8% (active)
CCOc1ccc(-n2cnnn2)cc1S(=O)(=O)N1CCC(C)CC1C (stereo not drawn)	-4.54%
COC(=O)[C@]1(C#N)CC(=O)N(CC2CCCCC2)[C@@H]1c1ccccc1	-3.09%
COCCCNC(=O)CC1C[C@H](C(=O)N2CCCCC2)[C@@]2(CCc3ccccc3)c3[nH]c4ccccc4c3CCN2C1=O (stereo partly drawn)	-2.68%
Cc1ccc(C(=O)OCC(=O)NC2CCCCCCC2)cc1C	-2.13%

— PubChem BioAssay AID652257 (The Scripps Research Institute Molecular Screening Center, 2013)
